This is an account of results in PubChem BioAssay (EPA / NIEHS).

Active and inactive are the calls of the source. The calls were made as follows: active = hit-call score of the fitted dose curve at least 0.9, where 1 is the maximum; inactive = score below 0.9.

Common to all, as to settings: mRNA level, 48 h; actives raise or lower the signal
Read-out in test [1]: Bcl-2 (BID) gene, BID (gene 637)
The test is described as follows: LTEA_HepaRG_BID: Life Technologies and Expression Analysis (LTEA) Assay for Bcl-2 (BID) gene using HepaRG (AID 2283476). In short, it runs like this: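 Gene expression by qRT-PCR in HepaRG cells after 48 h exposure, duplicate wells, eight half-log concentrations topping at 100 uM in 0.5% DMSO. Normalized to ACTB, GAPDH, POLR2A; bidirectional fitting relative to DMSO.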

Read-out in a further test: Caspase-3 (Homo sapiens) (UniProt P42574)
The test is described as follows: LTEA_HepaRG_CASP3: Life Technologies and Expression Analysis (LTEA) Assay for cysteine-aspartic acid protease (CASP3) using HepaRG (AID 2283477). Summed up: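 In HepaRG liver cells dosed for 48 h at up to 100 uM (eight-point, duplicate), CASP3 expression changes are scored by qRT-PCR. Activity is fitted in both directions with 0.5% DMSO as baseline.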

Read-out in test [2]: Cytochrome P450 (CYP24A1), CYP24A1 (gene 1591)
Briefly: LTEA_HepaRG_CYP24A1: Life Technologies and Expression Analysis (LTEA) Assay for Cytochrome P450 (CYP24A1) using HepaRG (AID 2283478). In short, it runs like this:
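Human liver HepaRG cultures receive each chemical for 48 h across an eight-point half-log series topping at 100 uM in 0.5% DMSO. Induction or suppression of CYP24A1 mRNA is scored relative to vehicle after housekeeping-gene normalization.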

Read-out in test [3]: Cytochrome P450 (CYP1A2), CYP1A2 (gene 1544)
Briefly: LTEA_HepaRG_CYP1A2: Life Technologies and Expression Analysis (LTEA) Assay for Cytochrome P450 (CYP1A2) using HepaRG (AID 2283479). Summed up:
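Assesses CYP1A2 mRNA in human HepaRG liver cells after 48 h chemical exposure at up to 100 uM. Values come from qRT-PCR with bidirectional curve fitting relative to DMSO.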

Read-out in test [4]: cysteine-aspartic acid protease (CASP8), CASP8 (gene 841)
The test is described as follows: LTEA_HepaRG_CASP8: Life Technologies and Expression Analysis (LTEA) Assay for cysteine-aspartic acid protease (CASP8) using HepaRG (AID 2283480). In short, it runs like this: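 Differentiated HepaRG cells in serum-free induction medium, 48 h exposure, eight-point half-log series from 100 uM in 0.5% DMSO, duplicates. CASP8 mRNA by qRT-PCR, normalized to ACTB, GAPDH, POLR2A; bidirectional fit versus DMSO.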

Read-out in test [5]: Cytochrome P450 (CYP2B6), CYP2B6 (gene 1555)
The test is described as follows: LTEA_HepaRG_CYP2B6: Life Technologies and Expression Analysis (LTEA) Assay for Cytochrome P450 (CYP2B6) using HepaRG (AID 2283481). In short, it runs like this:
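Using 48 h treatment of HepaRG cells in serum-free induction medium, concentrations spanned half-log steps from 100 uM in 0.5% DMSO vehicle. CYP2B6 mRNA induction or loss is scored by qRT-PCR against DMSO.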

Read-out in test [6]: Cytochrome P450 2C19 (Homo sapiens) (UniProt P33261)
The test is described as follows: LTEA_HepaRG_CYP2C19: Life Technologies and Expression Analysis (LTEA) Assay for CYP2C19 using HepaRG (AID 2283482). Summed up:
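Human HepaRG liver cells received test chemicals for 48 h (highest 100 uM, half-log dilutions in 0.5% DMSO). CYP2C19 mRNA induction or loss is read by multiplexed qRT-PCR and fitted in both directions versus vehicle.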

Read-out in another test: CYP2C8 (gene 1558)
Briefly: LTEA_HepaRG_CYP2C8: Life Technologies and Expression Analysis (LTEA) Assay for CYP2C8 using HepaRG (AID 2283483). Summed up:
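Differentiated HepaRG cells in serum-free induction medium exposed 48 h in duplicate to 8 half-log concentrations from 100 uM in 0.5% DMSO. CYP2C8 mRNA by qRT-PCR normalized to ACTB, GAPDH, POLR2A; bidirectional fit versus DMSO.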

Read-out in another test: CYP2C9 (gene 1559)
Briefly: LTEA_HepaRG_CYP2C9: Life Technologies and Expression Analysis (LTEA) Assay for CYP2C9 using HepaRG (AID 2283484). Summed up:
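Differentiated human HepaRG cells in serum-free induction medium were exposed 48 h to chemicals in 8-point half-log series from 100 uM (0.5% DMSO), in duplicate. CYP2C9 mRNA was measured by qRT-PCR, normalized to ACTB/GAPDH/POLR2A, with bidirectional fitting versus DMSO.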

Read-out in a further test: CYP2E1 (gene 1571)
The test is described as follows: LTEA_HepaRG_CYP2E1: Life Technologies and Expression Analysis (LTEA) Assay for CYP2E1 using HepaRG (AID 2283485). Summed up: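 HepaRG cells, plated 48 h, then exposed 48 h in serum-free induction medium to eight half-log concentrations from 100 uM in 0.5% DMSO, duplicate. CYP2E1 mRNA by qRT-PCR, normalized to ACTB/GAPDH/POLR2A; bidirectional fit versus DMSO.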

Read-out in another test: CYP4A11 (gene 1579)
The test is described as follows: LTEA_HepaRG_CYP4A11: Life Technologies and Expression Analysis (LTEA) Assay for CYP4A11 using HepaRG (AID 2283486). In short, it runs like this: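 Readout is CYP4A11 mRNA induction or suppression (qRT-PCR, ACTB/GAPDH/POLR2A normalization) in human HepaRG cells after 48 h chemical treatment, concentrations to 100 uM in 0.5% DMSO, fitted bidirectionally against vehicle.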

Read-out in test [7]: Cytochrome P450 3A4 (Homo sapiens) (UniProt P08684)
The test is described as follows: LTEA_HepaRG_CYP3A4: Life Technologies and Expression Analysis (LTEA) Assay for CYP3A4 using HepaRG (AID 2283487). Summed up: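 In a human hepatic line (HepaRG), duplicate wells were treated 48 h with up to 100 uM chemical in half-log dilutions. Endpoint: CYP3A4 mRNA induction or loss relative to 0.5% DMSO vehicle, by qRT-PCR.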

Read-out in test [8]: DNA damage-inducible transcript 3 (DDIT3), DDIT3 (gene 1649)
The test is described as follows: LTEA_HepaRG_DDIT3: Life Technologies and Expression Analysis (LTEA) Assay for DNA damage-inducible transcript 3 (DDIT3) using HepaRG (AID 2283488). In short, it runs like this:
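HepaRG cells, 48 h after plating, exposed 48 h in serum-free induction medium to 8 half-log concentrations up to 100 uM in 0.5% DMSO, in duplicate. DDIT3 mRNA measured by TaqMan qRT-PCR, normalized to ACTB, GAPDH and POLR2A. Fitted bidirectionally against DMSO.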

Read-out in test [9]: Pro-epidermal growth factor (Homo sapiens) (UniProt P01133)
Briefly: LTEA_HepaRG_EGF: Life Technologies and Expression Analysis (LTEA) Assay for Epidermal growth factor (EGF) using HepaRG (AID 2283489). In short, it runs like this:
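EGF expression changes in human HepaRG cells are scored by bidirectional fitting relative to 0.5% DMSO controls. Chemicals are tested at eight half-log concentrations up to 100 uM for 48 h in serum-free induction medium.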

Read-out in test [10]: Ezrin (EZR), EZR (gene 7430)
The test is described as follows: LTEA_HepaRG_EZR: Life Technologies and Expression Analysis (LTEA) Assay for Ezrin (EZR) using HepaRG (AID 2283491). In short, it runs like this: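 Gain or loss of EZR mRNA is scored relative to 0.5% DMSO in human HepaRG cultures treated 48 h with test chemicals in duplicate, eight half-log concentrations from 100 uM.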

Read-out in another test: CYP3A5 (gene 1577)
Briefly: LTEA_HepaRG_CYP3A5: Life Technologies and Expression Analysis (LTEA) Assay for CYP3A5 using HepaRG (AID 2283493). In short, it runs like this:
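HepaRG cells, plated 48 h then in serum-free induction medium, dosed in duplicate for 48 h with eight half-log concentrations up to 100 uM in 0.5% DMSO. Gene mRNA by Fluidigm TaqMan qRT-PCR, normalized to ACTB, GAPDH, POLR2A.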

Read-out in test [11]: Fatty Acid-Binding Protein 1 (FABP1), FABP1 (gene 2168)
Briefly: LTEA_HepaRG_FABP1: Life Technologies and Expression Analysis (LTEA) Assay for Fatty Acid-Binding Protein 1 (FABP1) using HepaRG (AID 2283494). In short, it runs like this: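 Differentiated human HepaRG cells exposed 48 h in serum-free induction medium to eight half-log concentrations up to 100 uM (0.5% DMSO), duplicate. FABP1 mRNA by qRT-PCR, normalised to ACTB, GAPDH, POLR2A; bidirectional fitting against DMSO.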

Read-out in test [12]: Cytochrome P450 4A22 (Homo sapiens) (UniProt Q5TCH4)
Briefly: LTEA_HepaRG_CYP4A22: Life Technologies and Expression Analysis (LTEA) Assay for Cytochrome P450 4A22 (CYP4A22) using HepaRG (AID 2283495). Summed up:
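Cryopreserved HepaRG cells, plated and cultured 48 h, then switched to serum-free induction medium and treated 48 h (duplicates, up to 100 uM, half-log steps, 0.5% DMSO). Expression change of CYP4A22 was fitted bidirectionally against vehicle.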

Read-out in test [13]: Cytochrome P450 3A7 (Homo sapiens) (UniProt P24462)
Briefly: LTEA_HepaRG_CYP3A7: Life Technologies and Expression Analysis (LTEA) Assay for CYP3A7 using HepaRG (AID 2283492). In short, it runs like this:
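Cells were thawed, plated, cultured 48 h, then treated for a further 48 h with chemicals (eight-point half-log series from 100 uM, 0.5% DMSO). RNA was isolated and CYP3A7 expression quantified by qRT-PCR normalised to ACTB, GAPDH and POLR2A.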

Cytochrome P450 3A4 (Homo sapiens), sequence (P08684 whole entry, looked up): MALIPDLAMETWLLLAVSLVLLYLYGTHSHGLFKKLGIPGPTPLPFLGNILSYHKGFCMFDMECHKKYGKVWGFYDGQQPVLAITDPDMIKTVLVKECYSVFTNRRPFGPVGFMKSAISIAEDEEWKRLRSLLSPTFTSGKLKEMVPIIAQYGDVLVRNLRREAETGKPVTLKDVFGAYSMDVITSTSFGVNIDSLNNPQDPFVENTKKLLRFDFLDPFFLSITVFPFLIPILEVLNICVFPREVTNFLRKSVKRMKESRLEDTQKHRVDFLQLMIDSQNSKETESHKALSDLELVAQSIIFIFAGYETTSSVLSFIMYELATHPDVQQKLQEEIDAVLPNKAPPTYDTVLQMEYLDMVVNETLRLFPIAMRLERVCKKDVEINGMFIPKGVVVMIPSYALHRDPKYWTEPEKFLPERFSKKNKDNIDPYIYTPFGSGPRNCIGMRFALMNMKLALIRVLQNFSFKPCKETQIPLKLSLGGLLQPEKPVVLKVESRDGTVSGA
Caspase-3 (Homo sapiens), sequence (P42574 whole entry, looked up): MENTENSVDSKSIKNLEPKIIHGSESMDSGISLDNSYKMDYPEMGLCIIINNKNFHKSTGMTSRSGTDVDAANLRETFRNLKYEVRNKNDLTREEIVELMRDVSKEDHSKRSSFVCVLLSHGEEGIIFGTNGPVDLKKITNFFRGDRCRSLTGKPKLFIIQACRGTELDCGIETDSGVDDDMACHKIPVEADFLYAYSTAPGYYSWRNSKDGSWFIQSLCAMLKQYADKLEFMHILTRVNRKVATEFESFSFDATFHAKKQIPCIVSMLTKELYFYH
Cytochrome P450 2C19 (Homo sapiens), sequence (P33261 whole entry, looked up): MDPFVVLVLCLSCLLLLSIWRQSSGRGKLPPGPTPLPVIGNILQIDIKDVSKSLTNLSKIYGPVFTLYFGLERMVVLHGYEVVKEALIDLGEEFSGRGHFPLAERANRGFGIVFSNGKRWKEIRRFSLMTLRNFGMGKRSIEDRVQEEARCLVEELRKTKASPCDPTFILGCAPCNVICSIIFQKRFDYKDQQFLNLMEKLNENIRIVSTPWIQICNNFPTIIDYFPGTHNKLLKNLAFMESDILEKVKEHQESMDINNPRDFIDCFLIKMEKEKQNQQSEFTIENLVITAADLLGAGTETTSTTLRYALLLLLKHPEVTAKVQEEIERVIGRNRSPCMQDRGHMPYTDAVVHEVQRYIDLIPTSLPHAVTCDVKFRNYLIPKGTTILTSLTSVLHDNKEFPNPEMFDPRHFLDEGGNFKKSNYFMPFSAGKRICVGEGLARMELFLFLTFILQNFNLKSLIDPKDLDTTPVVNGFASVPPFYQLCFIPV
Cytochrome P450 3A7 (Homo sapiens), sequence (P24462 whole entry, looked up): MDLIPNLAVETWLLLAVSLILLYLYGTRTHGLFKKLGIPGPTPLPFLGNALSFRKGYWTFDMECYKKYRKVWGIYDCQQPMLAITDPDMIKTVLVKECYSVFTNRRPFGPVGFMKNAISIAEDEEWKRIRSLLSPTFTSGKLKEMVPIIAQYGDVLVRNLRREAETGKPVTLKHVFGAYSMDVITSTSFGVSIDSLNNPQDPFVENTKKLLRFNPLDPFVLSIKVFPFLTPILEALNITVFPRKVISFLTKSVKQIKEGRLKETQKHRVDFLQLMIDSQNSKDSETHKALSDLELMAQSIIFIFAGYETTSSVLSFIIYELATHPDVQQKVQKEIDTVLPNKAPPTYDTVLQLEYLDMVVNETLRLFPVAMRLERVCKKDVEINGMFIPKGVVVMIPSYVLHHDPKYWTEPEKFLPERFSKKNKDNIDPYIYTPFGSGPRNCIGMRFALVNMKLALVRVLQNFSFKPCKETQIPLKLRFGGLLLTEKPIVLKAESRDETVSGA

As for `CC(C)C1(C)N=C(c2ncccc2C(=O)O)NC1=O` (stereo not drawn), the result (in [1]; with Caspase-3 (Homo sapiens); in test [2]; in test [3]; in [4]; in test [5]) was inactive. Further, the call (in test [6]; with CYP2C8 (gene 1558); in the test with CYP2C9 (gene 1559); with CYP2E1 (gene 1571); with CYP4A11 (gene 1579); in [7]) was inactive. The outcome (in test [8]; in test [9]; in [10]; with CYP3A5 (gene 1577); in test [11]; in test [12]) was inactive.
In the case of `CCNC(=O)NC(=O)C(C#N)=NOC`, the AC50 was 234 nM (active) in test [1], 3.37 µM (active) in test [5], 50 µM (active) in the test with CYP2E1 (gene 1571) and 11.6 µM (active) in test [8]. The molecule was called inactive (in the test with Caspase-3 (Homo sapiens); in [2]; in test [3]; in test [4]; in test [6]; with CYP2C8 (gene 1558)). The outcome (with CYP2C9 (gene 1559); in the test with CYP4A11 (gene 1579); in test [7]; in [10]; in test [13]; in the test with CYP3A5 (gene 1577)) was inactive. Besides, in test [11], the result was inactive.
Turning to `CC(C)Nc1nc(Cl)nc(NC(C)C)n1`, the molecule was called inactive (in test [1]; with Caspase-3 (Homo sapiens); in [2]; in [3]; in test [4]; in the test with CYP2C8 (gene 1558)). In addition, the molecule was called inactive (in the test with CYP2C9 (gene 1559); with CYP4A11 (gene 1579); in test [8]; in test [9]; in test [10]; with CYP3A5 (gene 1577)). The call in [12] was inactive. The AC50 was 2.93 µM (active) in [5]; 4.74 µM (active) in test [6]; 37.8 µM (active) with CYP2E1 (gene 1571); 7.35 µM (active) in test [7]; 19.2 µM (active) in [11].
